In PubChem BioAssay (NCI):
Several values for one entry are separate records, joined by “and”; a condition that tells them apart may be missing. Equal values may be shown once. The panel holds about 83,000 compounds, 20% with a hit somewhere; the sample as a whole holds those more often.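 Results are percent growth after 48 hours of single-concentration exposure. 100 means growth as in untreated cells, lower positive values show inhibition; negative values down to -100 show cell death.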 Unmarked numbers belong to inactive results. Activity calls are given as the source filed them.

system: COLO 205 colon; assay: NCI-60 one-dose screen, 48 h (100 = growth as untreated, 0 = no growth, -100 = all killed); settings: 1 µM
Procedure: Cells are grown in 96 well plates and exposed to the test compound for 48 hours. Compounds are tested at a single concentration, which is 10^-5 M for most compounds. The reported endpoint is percent growth (GI% or GIPRCNT), where numbers from 0 - 100% represent growth inhibition, and numbers from -100% - 0 represent cell death. For example, a value of 40 represents 60% growth inhibition. A value of 0 means no net growth occurred over the course of the experiment. A value of -40 indicates 40% of cells at the beginning of the experiment died by the end of the experiment. A value of -100 means all cells are dead at the end of the experiment.
NCI-60 Human Tumor Cell Lines Screen was performed using the standard one-dose NCI protocol, which is described in more detail at https://dtp.cancer.gov/discovery_development/nci-60/default.htm.
Compounds with GIPRCNT values below 10 were considered active. Activity score was based on GIPRCNT using the following formula: […]
Score is 0 for GIPRCNT values of 100 or above, 50 for GIPRCNT values of 0, and 100 for GIPRCNT values of -100.

Structure (SMILES)	growth
CC/C(=C(/c1ccc(O)cc1)c1ccc(OCCN(C)C(=O)COCCOCCNC(=O)c2ccc3c(c2)CN([C@@H]2CCC(=O)NC2=O)C3=O)cc1)c1ccccc1	91.3%

same assay, conditions: 10 µM

Structure (SMILES)	growth
CC/C(=C(/c1ccc(O)cc1)c1ccc(OCCN(C)C(=O)COCCOCCNC(=O)c2ccc3c(c2)CN([C@@H]2CCC(=O)NC2=O)C3=O)cc1)c1ccccc1	79.3%

same assay, conditions: 10 µM unless noted

Structure (SMILES)	growth
COc1ccc(-c2cc(C(=O)OCc3ccc(Br)cc3)nn2-c2ccc(S(C)(=O)=O)cc2)cc1OC	110%
COc1cc(CNC(=O)C[C@H](C)CCC=C(C)C)ccc1OCc1cn(-c2ccccc2Cl)nn1	71.7%
N#CC1=C(c2ccco2)Nc2c(c(-c3ccccc3)nn2-c2ccccc2)C12C(=O)Nc1ccc(Br)cc12 (stereo not given)	86.9%
C/C(=N/O)c1ccc(NC(=O)CSc2nnc(-c3ccc(-c4nc5ccc(Cl)cc5[nH]4)cc3)o2)cc1	50.3%
Nc1ccc(-c2ccc3ncnc(N4CCc5cc(F)c(Cl)cc54)c3c2)cn1	50%
CCC(=O)c1c2c(c3ccc4c5ccccc5ccc4n13)C(=O)c1ccccc1C2=O	75.8%
O=C(c1ccc(O)cc1)C1[C@H](c2ccc(Cl)cc2)[C@@H](c2ccccc2)NC12C(=O)Nc1ccc(Br)cc12 (stereo not given in full)	-86.3% (active)
CNc1nc2ccccc2n2c(-c3ccc(O)c(O)c3)cnc12	-54.3% (active)
Fc1ccccc1CNc1nc(SCCN2CCOCC2)nc2c1cnn2CC(Cl)c1ccc(Br)cc1 (stereo not given)	-9.47% (active)
CC1CCc2c(sc3nc(SCC(=O)c4cccc([N+](=O)[O-])c4)n(-c4ccccc4)c(=O)c23)C1 (stereo not given)	106%
COc1ccc2[nH]c(=O)c(CSc3ccccc3Nc3nccc(-c4ccc5c(c4)OCO5)n3)cc2c1	101%
O=C(Nc1nc2ccccc2s1)Nc1ccccc1Cl	97.5%
COc1cc(C=O)ccc1Oc1nc(Nc2ccc(F)cc2)nc(N(C)C)n1	110% and 103%
O=C(CSc1nnc(-c2ccc(-c3nc4ccc(Cl)cc4[nH]3)cc2)o1)Nc1ccc(Cl)cc1	45.3%
N/C(=N\c1nc2ccc([N+](=O)[O-])cc2s1)NC(=O)Nc1ccccc1Cl	49.3%
COc1ccc2[nH]c(O)c(N=Nc3nc(-c4ccccc4)cs3)c2c1	30%
COc1c(B(O)O)cccc1-c1nc2ccc3cn[nH]c3c2c2c1CCCC2	71.7%
C=CCSc1nnc(-c2ccc(-c3nc4ccc(Cl)cc4[nH]3)cc2)o1	55.7%
COc1ccc(N=Nc2c(N)nn3c(N)c(C#N)c(-c4ccc(C)cc4)nc23)cc1	85.6%

Structure (SMILES)	growth
CC1(C)CC(=O)C2=C(C1)OC(N)=C(c1nc3ccccc3[nH]1)C2c1ccc(Cl)cc1 (stereo not given)	78.8% and 121%
C=CCn1c(O)c(N=Nc2nc(-c3cc4ccccc4oc3=O)cs2)c2ccccc21	18.1%
CCCCNC(=S)Nc1ccc(OCc2nc3ccc(Cl)cc3[nH]2)cc1	24.9%
O=C(CSc1nnc(-c2ccc(-c3nc4ccc(Cl)cc4[nH]3)cc2)o1)Nc1ccccc1	75.9%
COc1ccc(/C=C/C(=O)c2ccc(OC)c(S(N)(=O)=O)c2)c(C(F)(F)F)c1	4.9% (active)
CCOc1ccccc1NC(=O)N/C(N)=N/c1nc2ccccc2s1	-78.1% (active)
CC[C@@]12CC(C(=O)OC)=C3Nc4cc5c(cc4[C@@]34CCN(C[C@H]3O[C@H]31)[C@@H]24)[C@@H]1[C@H](O5)[C@@H](O)[C@@]2(CC)CC(C(=O)OC)=C3Nc4cc(O)ccc4[C@@]34CCN1[C@@H]24	-61.5% (active)
O=C(NC(=S)N1CCN(c2ncnc3c2cnn3-c2ccccc2)CC1)c1ccc(F)cc1	90.4%
COC(=O)c1cc(C(=O)C(C)(C)C)n2c3ccccc3c3ccccc3c12	112%
N#CC1=C(c2cccs2)Nc2c(c(-c3ccccc3)nn2-c2ccccc2)C12C(=O)Nc1ccc(Cl)cc12 (stereo not given)	-29.2% (active)
O=C(Nc1ccc(Cl)c(C(F)(F)F)c1)N1CCN(c2cc(-c3cn(-c4ccccc4)nc3-c3cccc(O)c3)ccn2)CC1	-2.61% (active)
CC[C@]12C=CCN3CC[C@]4(C(=C(C(=O)OC)C1)Nc1cc(OC)c([C@@H]5[C@H]6O[C@H]6[C@@]6(CC)CC(C(=O)OC)=C7Nc8cc(OC)ccc8[C@@]78CCN5[C@@H]68)cc14)[C@@H]32	57.7%
Cc1ccc(C(C(=O)NC2CCCCC2)N(Cc2ccccc2Cl)C(=O)c2ccc(CN3CCOCC3)o2)o1 (stereo not given)	121%
Nc1nc(-c2ccccc2)c(N=Nc2ccc(Cl)cc2Cl)s1	-16.6% (active)
Cc1cccc(C)c1Nc1nnc(-c2c[nH]c3ccccc23)o1	110%
O=C1/C(=C/c2cnc(-c3ccccc3)s2)SC(=S)N1Cc1ccc2c(c1)OCO2	125%
Nc1nn2c(-c3cc4cc(Br)ccc4oc3=O)ccnc2c1N=Nc1ccccc1	80.2%
COc1sc(/C=N/NC(=O)c2[nH]c3ccc(Br)cc3c2-c2ccccc2)cc1Cl	-60.9% (active)
S=C(Nc1ccccc1)Nc1ccc(OCc2nc3ccc(Cl)cc3[nH]2)cc1	114%
